# Measurements from PubChem BioAssay (NCI).
# Several values for one entry are separate records, joined by “and”; a condition that tells them apart may be missing. Equal entries are not always repeated. Compounds without any hit were thinned out: in the full panel of roughly 79,000, 15% have a hit. Unmarked numbers belong to inactive results. Activity calls are given as the source filed them. Rule as the data show it: active = growth inhibition above about 70%; inactive = the rest.
# Legend:
# [1] = NCI Yeast Anticancer Drug Screen. Data for the rad50 strain (AID 155);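 also: 0% = growth of vehicle-only cultures of the same strain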; settings: S. cerevisiae rad50 strain growth inhibition, active compounds read high
# Method in brief: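 A DNA repair-deficient yeast mutant serves as the test organism; compound-induced growth inhibition is calculated against vehicle-treated cells.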
# [2] = NCI Yeast Anticancer Drug Screen. Data for the sgs1 mgt1 strain (AID 161);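 also: 0% = growth of cultures given vehicle only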; settings: S. cerevisiae sgs1 mgt1 strain, active compounds read high
# Method in brief: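 Growth of a repair-deficient yeast mutant was monitored after compound treatment and expressed as inhibition relative to vehicle-treated cultures.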
# [3] = NCI Yeast Anticancer Drug Screen. Data for the cln2 rad14 strain (AID 165);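 also: 0% = growth equal to vehicle treated cultures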; settings: S. cerevisiae cln2 rad14 strain, active compounds read high
# Method in brief: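 Yeast strain cln2 rad14, bearing defects in cell cycle control and DNA repair, serves as the test system; values reflect growth inhibition compared with vehicle.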
# [4] = NCI Yeast Anticancer Drug Screen. Data for the bub3 strain (AID 167); settings: S. cerevisiae bub3 mutant strain, active compounds read high
# Method in brief: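 Inhibition values come from growth of compound-treated mutant yeast normalised to vehicle-treated controls.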
# [5] = NCI Yeast Anticancer Drug Screen. Data for the mlh1 rad18 strain (AID 175); settings: S. cerevisiae mlh1 rad18 strain growth inhibition, active compounds read high
# Method in brief: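 Steps: expose repair-defective yeast to compound; measure growth; express inhibition against vehicle-treated controls.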
# [6] = NCI Yeast Anticancer Drug Screen. Data for the mec2-1 strain (AID 157); settings: S. cerevisiae mec2-1 strain, active compounds read high
# Method in brief: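 Using mec2-1 yeast: add compound, measure growth, express inhibition versus vehicle-treated cultures.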
# [7] = at 5.0 µM (retest, dose inferred, filed as 0.5)
# [8] = at 50.0 µM (retest, dose inferred, filed as 5.0)
Structure (SMILES),"growth inhibition [1, 7]","growth inhibition [1, 8]",growth inhibition ([1]; at 50.0 µM),"growth inhibition [2, 7]","growth inhibition [2, 8]",growth inhibition ([2]; at 50.0 µM),"growth inhibition [3, 7]","growth inhibition [3, 8]",growth inhibition ([3]; at 50.0 µM),"growth inhibition [4, 7]","growth inhibition [4, 8]",growth inhibition ([4]; at 50.0 µM),"growth inhibition [5, 7]","growth inhibition [5, 8]",growth inhibition ([5]; at 50.0 µM),growth inhibition ([6]; at 50.0 µM),"growth inhibition [6, 7] [%]","growth inhibition [6, 8]"
Cc1cccc(C)c1N=Nc1c(C)nc(N)nc1-c1ccccc1,0%,88% (active),96.8% (active),5%,96% (active),95.5% (active),-4%,90% (active),94.3% (active),-7%,93% (active),96.3% (active),-4%,91% (active),95.3% (active),–,–,–
O=C(c1ccccc1)C1C(=O)c2ccccc2C1=O,–,–,-10.2% and -25.2% and 23.2%,–,–,-5.1% and 12.2% and 24.1%,–,–,-20.8% and 17.2% and 17.1%,–,–,-10.4% and -2.95% and 19.4%,–,–,-7.6% and -26.1% and 18.5%,1.1% and -21.3% and 20%,–,–
S=c1ncc2c([nH]1)C1c3ccccc3C2c2ccccc21,-9%,98% (active),86% (active),–,–,–,27%,99% (active),88% (active),16%,98% (active),92.4% (active),-1%,98% (active),90.5% (active),92% (active),-6,98% (active)
Cc1cc(Br)c(P(=O)(O)O)cc1[N+](=O)[O-],–,–,–,-3%,-14%,72% (active),0%,-5%,-2.55%,3%,6%,4.4%,3%,-4%,64%,42.7%,-7,-3%
CCCCCCCOc1ccc(C=O)cc1OC,0%,41%,7.3%,3%,45%,38.6%,-2%,26%,36.9%,-1%,38%,50%,1%,46%,33.8%,–,–,–
O=CC(O)C(O)C(O)C(O)C(O)CO (stereo not given),–,–,-13.5% and 36% and -23.8%,–,–,-8.85% and -1.5% and -6.45%,–,–,-56.4% and -44.2% and -19.8%,–,–,7.5% and 25.1% and -0.4%,–,–,-12.4% and 19.2% and 4.25%,-1.55% and -10.8% and -7.35%,–,–
CCOc1ccc(C(OC)OC)cc1[N+](=O)[O-],–,–,–,-11%,-7%,-25.1%,-4%,0%,87.5% (active),0%,1%,-0.8%,-1%,-7%,10%,-6.9%,-1,3%
COc1ccc(C2C(C#N)(C#N)C2(C#N)C#N)cc1,–,–,–,21%,98% (active),98.3% (active),2%,99% (active),88% (active),6%,98% (active),94.8% (active),22%,99% (active),92.7% (active),96.5% (active),19,99% (active)
O=C(CN1CCCC1)Nc1nc(-c2ccc(Cl)cc2)cs1,55%,69%,50.5%,54%,87% (active),67.5%,39%,57%,48.3%,45%,88% (active),67.6%,65%,82% (active),64.2%,–,–,–
Cc1ccc(NC(=O)CCCC(=O)C(C#N)c2ccccc2C)cc1C (stereo not given),-5%,7%,-17.3%,-5%,-19%,10.6%,-8%,-5%,-19.1%,-1%,2%,5.75%,1%,-4%,12.1%,–,–,–
Nc1ncnc2c1ncn2C1OCC(O)C1O (stereo not given),24%,66%,81.6% (active),–,–,–,29%,58%,64.5%,20%,82% (active),82.7% (active),21%,86% (active),82.2% (active),78.2% (active),33,68%
Cc1nn(-c2ccc(S(=O)(=O)[O-])cc2)c([O-])c1N=[N+](C)c1ccc(-c2ccc(N=Nc3ccc4c(S(=O)(=O)[O-])cc(S(=O)(=O)[O-])c(N)c4c3[O-])c([O-])c2)cc1[O-].[Cu+2].[Cu+2].[Na+],6%,-15%,-26.5%,6%,-15%,-19.4%,-7%,-28%,64.5%,-9%,-11%,-60.1%,-9%,-4%,17.6%,–,–,–
O=[N+]([O-])c1ccc(/C=C/[n+]2ccc3ccccc3c2)o1,29%,93% (active),98.8% (active),–,–,–,-6%,95% (active),96.2% (active),10%,97% (active),99.2% (active),52%,97% (active),99% (active),98.8% (active),24,91% (active)
CN1CC[C@@H](c2ccccc2)[C@@H](O)C1,0%,-11%,6.3%,–,–,–,-3%,-11%,-1.15%,0%,-3%,3.5%,-1%,-29%,9.55%,12%,4,-4%
[Cl][Co][Cl].[NH-]CC[N-]CC[N-]CC[NH-],–,–,29.6% and -6.2% and 5.8%,–,–,13.9% and 16.4% and 32.5%,–,–,28.4% and 16.1% and 18.5%,–,–,14.1% and 19.4% and 25.4%,–,–,6.35% and 12.3% and 47%,16.8% and -10.4% and 22.6%,–,–
Cc1cc(O)n(Cc2ccccc2)c(=O)c1,–,–,–,-67%,33%,34.6%,-60%,-45%,-4.75%,-70%,4%,47.9%,-123%,7%,67.1%,9.75%,-51,-36%
O=C1C=CCCCC1(c1ccccc1)c1ccccc1,2%,8%,77.5% (active),5%,15%,85.4% (active),9%,4%,19.9%,-3%,-6%,52.2%,-3%,12%,73.6% (active),–,–,–
Cc1nc(Nc2ccc(Cl)cc2)sc1C(=O)NNC(=S)NN,25%,75% (active),91.5% (active),-3%,77% (active),91.8% (active),8%,65%,91.6% (active),-5%,93% (active),88.3% (active),-30%,82% (active),88.5% (active),–,–,–
CC(CN(C)C)C(=O)c1ccccc1 (stereo not given),–,–,-3.95% and -8.85% and 34%,–,–,-4.85% and -15.9% and 18.1%,–,–,20.3% and -14.4% and 14.4%,–,–,-23.1% and -11.6% and 18.4%,–,–,0.3% and -18.9% and 23.1%,-43.7% and -18.4% and 16.6%,–,–
CCOC(=O)/C(=C/c1ccccc1Br)P(=O)(OCC)OCC,–,–,–,-12%,38%,41.9%,18%,53%,33.5%,-2%,85% (active),61.3%,-18%,74% (active),30%,35.8%,-6,60%
CC1C2CCC3C4CC=C5CC(N(C)C)CCC5(C)C4CCC32CN1C (stereo not given),–,–,-9.65% and 13.9% and -0.1%,–,–,-8% and 7.6% and -3.15%,–,–,7.25% and 0.15% and 30.5%,–,–,-6.35% and 18.9% and 33.6%,–,–,9.35% and 23.6% and -7.35%,-3.8% and 1% and -6.15%,–,–
O=C1C(Cl)=C(Nc2ccc(S(=O)(=O)Nc3ccccn3)cc2)C(=O)c2ccccc21,99% (active),99% (active),99.3% (active),96% (active),99% (active),99.2% (active),95% (active),99% (active),99.2% (active),99% (active),99% (active),98.7% (active),90% (active),99% (active),99.2% (active),–,–,–
Cc1c(Cl)c(Cl)cc([N+](=O)[O-])c1Cl,41%,49%,24.9%,–,–,–,31%,47%,-6.9%,11%,38%,52.4%,25%,46%,19.4%,37.6%,51,45%
